Bioassay records deposited in PubChem BioAssay by National Center for Advancing Translational Sciences (NCATS).
Many of the other results were omitted from the sample, so hits are more common in it than they were.
Shiga inhibitor: inhibitors of Shiga toxin in Vero cells; hit rate 9.2% among 290,000; AID 2315; Vero cells, Shiga toxin protein synthesis inhibition reporter; inhibition, % at 38.7 µM; in the data active = inhibition mostly above about 28%, no sharp cut-off; inactive = mostly below about 43%
NS1 function inh: inhibitors of influenza NS1 protein function; Potency, µM (titrated, usually from 46.1 µM); hit rate 0.4% among 270,000; AID 2326; calls by dose curve; note: actives are rising curves; nearly all actives have a fitted effect of over 50% in size
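Compounds were scored for reversing the slow growth caused by influenza A NS1 in S. cerevisiae, measured by optical density at 600 nm. Assay medium contained 2% galactose at pH 6.0; NS1-free yeast of the same strain were the positive control.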
Cycloheximide cs: affects cycloheximide protein synthesis inhibition readout, counter-screen. cell reporter, cycloheximide protein synthesis inhibition counterscreen. max response, %. hit rate 12% among 300,000. AID 2314; in the data active = max response mostly above about 13%, no sharp cut-off; inactive = mostly below about 14%; note: read at 38.3 µM for the half of the compounds with a filed dose
AmpC inh detg: blocks E. coli AmpC beta-lactamase in detergent assay | P00811 | AmpC hydrolysis of nitrocefin, absorbance 480 nm, 0.01% Triton | Potency, µM (highest dose often 114 µM), usual class: inhibitors | hit rate 0.041% among 370,000 | AID 485294; note: nearly all actives have a fitted effect of over 25% in size
Target sequence (P00811 whole entry, looked up): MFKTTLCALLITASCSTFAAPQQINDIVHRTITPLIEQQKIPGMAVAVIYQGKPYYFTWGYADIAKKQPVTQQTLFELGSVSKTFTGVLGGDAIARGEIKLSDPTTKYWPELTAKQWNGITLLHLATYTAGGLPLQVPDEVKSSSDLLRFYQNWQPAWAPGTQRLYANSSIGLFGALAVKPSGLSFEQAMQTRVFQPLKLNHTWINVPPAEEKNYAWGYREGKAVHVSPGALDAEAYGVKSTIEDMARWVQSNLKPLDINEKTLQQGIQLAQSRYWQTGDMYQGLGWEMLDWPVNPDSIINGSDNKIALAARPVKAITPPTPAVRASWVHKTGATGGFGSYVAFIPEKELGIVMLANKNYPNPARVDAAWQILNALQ
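20 mM phosphate pH 7.0 + 0.01% (detergent screen) or 0.0001% Triton X-100; 5.3 nM AmpC reagent; cpd preinc 15 min RT; nitrocefin (800 uM stock) to start; A480 q20 s × 4 min; Activity was normalised to no-enzyme and no-compound control wells.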
AmpC no deterg: blocks E. coli AmpC beta-lactamase in detergent-free assay; P00811; AmpC nitrocefin hydrolysis, absorbance 480 nm, 0.0001% Triton; Potency, µM (titrated, usually from 57.1 µM), most hits filed as inhibitors; hit rate 0.52% among 330,000; note: nearly all actives have a fitted effect of over 20% in size
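20 mM phosphate pH 7.0 + 0.01% (detergent screen) or 0.0001% Triton X-100; 5.3 nM AmpC reagent; cpd preinc 15 min RT; nitrocefin (800 uM stock) to start; A480 q20 s × 4 min; Activity was normalised to no-enzyme and no-compound control wells.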
Hits are given with their value; i = inactive; ? = inconclusive; nt = not tested or not shown; ! = not confirmed by another sample. Unless noted, calls come from the whole dose curve; as a rule, active = well fitted curve in the direction sought with a large enough effect; inconclusive = small, poorly fitted or top-dose-only effect, or another doubt; inactive = no such curve, though single readings can be large; an effect the other way counts as inactive or inconclusive.

SMILES	Shiga inhibitor	NS1 function inh	Cycloheximide cs	AmpC inh detg	AmpC no deterg
Nc1nc(-c2ccc3c(c2)CCCC3)cs1	93	i	36	i	i
O=C(CC1N=C2c3ccccc3N=C(SCc3cccc(F)c3)N2C1=O)NCc1ccc2c(c1)OCO2 (stereo not given)	nt	nt	nt	i	nt
Cc1ccccc1-c1nc2c3c(-c4ccccc4)c(-c4ccccc4)oc3ncn2n1	nt	nt	nt	i	nt
O=C(COC(=O)CCSc1ccccc1)NCc1ccccc1Cl	i	i	19.0	i	i
Cc1cc(C(=O)Nc2sc3c(c2C#N)CCC(C)C3)cs1 (stereo not given)	126.1	i	38.5	?	i
CCCS(=O)(=O)N1CCCC(C(=O)NCCOC)C1 (stereo not given)	nt	nt	nt	i	nt
Cc1ccccc1-c1noc(-c2ccccc2C(=O)O)n1	i	i	15.2	i	i
NS(=O)(=O)c1cccc(NC(=O)Nc2ccc(Cl)cc2)c1	87.0	i	35.9	i	14.1µM
COc1cccc(CNC(=O)C2CCN(S(=O)(=O)c3ccc4c(c3)CCCN4C(C)=O)CC2)c1	nt	nt	nt	i	nt
CC(C)(C)C(CO)NC(=O)c1ccc[nH]1 (stereo not given)	nt	nt	nt	i	i
CN(C(=O)COC(=O)/C=C/c1ccc(C(F)(F)F)cc1)C1CCS(=O)(=O)C1 (stereo not given)	i	i	i	i	i
N#Cc1ccccc1CSc1nnc(Cc2ccccc2)o1	52.6	i	21.4	i	i
CCn1c(-c2ccco2)nc2ccccc21	77	i	26	i	i
CN1CCc2c(sc(NC(=O)c3ccc(S(=O)(=O)N4CCCC4)cc3)c2C(N)=O)C1	i	i	i	i	i
C/C(=N/NC(=O)c1ccncc1)c1ccc(NC(=O)c2ccccc2)cc1	i	i	i	i	i
Cc1c(C(=O)N2CCN(c3ccccn3)CC2)oc2ccccc12	67	i	20	i	i
Clc1ccc(CSc2snnc2-c2ccccc2)cc1	i	i	23.3	i	i
CNC(=O)N/N=C(\N)c1ccccn1	i	i	19	i	i
CCOc1cccc(/C=C(/C#N)c2nc3ccccc3[nH]2)c1OCC(=O)O	nt	i	22.1	?	i
COc1ccccc1C(=O)Nc1sc2c(c1C(N)=O)CCCC2	i	i	i	i	i
COc1ccc(-c2csc(NC(=S)NC(=O)c3cc4ccccc4o3)n2)cc1Br	i	i	14	i	i
Cc1ccc(Nc2ncnc(-n3cccc3)n2)cc1Cl	80	i	32	i	i
CCCCn1c(NCc2cc(Br)ccc2O)nc2ccccc21	nt	nt	nt	i	nt
O=C(C[n+]1ccccc1)Nc1ccccc1C(=O)O	i	nt	i	i	i
CCOC(=O)c1cnc2ccc(OC)cc2c1Nc1ccc(OCc2ccccc2Cl)cc1	nt	nt	nt	i	nt
SMILES	Shiga inhibitor	NS1 function inh	Cycloheximide cs	AmpC inh detg	AmpC no deterg
O=[N+]([O-])c1cccc(-c2noc(-c3cccs3)n2)c1	78	i	34	i	i
Cc1cc(C(=O)N(C)C)sc1-c1ccccc1	71	i	63	i	i
O=C(CN1C(=O)S/C(=C\C=C\c2ccccc2)C1=O)Nc1ccc(O)cc1	65.5	i	71.7	?	i
CCN(CC)C(=O)Cn1cc(/C=C2\C(=O)NC(=O)N(c3ccccc3F)C2=O)c2ccccc21	i	i	8.5	i	i
COc1ccc(NC(=O)c2cc3ccccc3o/c2=N\NS(=O)(=O)c2ccc(C)cc2)cc1	100	i	48	i	i
C[C@@H]1C(c2cccc(Cl)c2)=NN(c2ccc(Br)cc2)[C@H]1C(=O)N1CCOC1=O	i	nt	i	nt	i
CCCCCCOC(=O)c1ccccc1NC(=O)/C=C/C(=O)O	117	i	51	i	i
O=C(c1ccc2ncsc2c1)N1CCN(c2ccccc2Cl)CC1	105	nt	20	i	i
COc1cccc(CNC(=O)c2nc(Cn3nc(C)c(Br)c3C)no2)c1	nt	nt	nt	i	nt
COC(=O)c1sccc1NC(=O)C1C2C=CC(C2)C1C(=O)O (stereo not given)	i	i	i	i	i
O=C1c2cccnc2C(=O)N1c1ccccc1-c1ccccc1	i	i	i	i	i
COc1cccc(NC(=O)c2ccc(NC(C)=O)cc2)c1	i	i	33	i	i
O=C1OCCN/C1=C\C(=O)c1ccc(Cl)cc1	i	i	i	i	i
N#C/C(=N\Nc1ccc(F)cc1)C(=N)N1CCCCCC1	58.1	nt	26.8	i	i
CCOC(=O)C(=O)Nc1nccs1	i	i	i	i	i
CN(c1ccc(Cl)cc1)S(=O)(=O)c1nnc(NC(=O)C(C)(C)C)s1	i	i	i	i	i
CN(C)CCC(=O)c1ccc2c(c1)OCO2	i	i	24	i	i
O=C(CNC(=O)c1ccc(Cl)c([N+](=O)[O-])c1)NCC1CCCO1 (stereo not given)	i	i	i	i	i
CC[C@]12c3[nH]c4ccc(Cl)cc4c3CCN1C(=O)[C@@H](CC(=O)NCCCn1ccnc1)C[C@@H]2C(=O)N1CCN(C(=O)c2ccco2)CC1	nt	nt	nt	nt	i
Cc1nc(CS(=O)(=O)c2ccc(Cl)cc2)cc(Sc2ccc(Cl)cc2)n1	i	i	i	i	4µM
Cc1ccc(CNC(=O)CSc2ccsc2[N+](=O)[O-])cc1	72	nt	54	i	i
CC(=O)N(CN1C(=O)c2ccccc2C1=O)c1cccc(C)c1	i	i	i	i	i
Cc1[nH]c2ccc(C(=O)O)cc2c1C	i	i	i	i	i
Cc1nn(-c2ccccc2)c2c1cc1c(=O)n(C)c(=O)nc-1n2-c1cccc(Cl)c1	nt	nt	nt	i	nt
Cc1ccccc1OCCSc1nnc(C)n1-c1ccccc1	i	i	19	i	i
SMILES	Shiga inhibitor	NS1 function inh	Cycloheximide cs	AmpC inh detg	AmpC no deterg
CCOC(=O)c1c(NC(=O)C2CCCO2)sc2c1CCC2 (stereo not given)	i	i	i	i	nt
O=C(Nc1ccccc1C(F)(F)F)c1cc2ccccn2n1	nt	nt	nt	i	nt
CCn1c(O)c(C=NC2CCCC2)sc1=S	i	i	33.6	i	i
COc1ccccc1Oc1coc2cc(O)ccc2c1=O	i	i	i	i	i
Cc1nc(CC(=O)c2ccc(O)cc2O)cs1	i	i	i	i	i
O=S1(=O)C2CC3CCC2(CN1Cc1cccc(F)c1)O3 (stereo not given)	i	nt	i	nt	nt
Cc1cc(-c2csc(NC(=O)c3cccc(S(=O)(=O)N(C)C)c3)n2)c(C)n1-c1ccccc1	39	i	i	i	i
CC(C)=CC(=O)Nc1ccc(Cl)cc1	55	i	54	i	i
CCN1CCN(c2cc(C)c3cc(NC(=O)c4cc(OC)cc(OC)c4)ccc3n2)CC1	63.6	i	18.5	i	i
CC(C)Oc1ccc(C(=O)Nc2ccc(-c3nc4ccccc4s3)cc2)cc1	nt	nt	nt	i	nt
Cc1cccc(C(=O)N[C@H](C(=O)OCC(=O)NC(=O)c2cccn2C)C(C)C)c1	i	i	32	i	i
COc1ccccc1N1CCN(C(C)C(=O)N2CC(C)OC(C)C2)CC1 (stereo not given)	i	nt	i	i	i
COc1ccc(NC(=S)Nc2cccc(C)n2)cc1	i	i	19	i	i
